The list is not random: actives were taken first. Their share in the collection is about 10%.
JMJD2A Tudor: qHTS Assay for Inhibitors of JMJD2A-Tudor Domain. hit rate 4.4% among 390,000. Potency, µM (top dose mostly 114 µM), for inactives: at the highest dose activity change, negative = inhibition, actives largely listed as inhibitors. AID 504339, 2011. AlphaScreen JMJD2A-Tudor / H3K4me3 peptide binding; further: on the % scale 0 is the no-effect control and ±100 the full control effect; nearly all actives have a fitted effect of over 50% in size
GLS inhibitor: qHTS for Inhibitors of Glutaminase (GLS). hit rate 0.21% among 410,000. GLS enzymatic activity, qHTS titration. Potency, µM (highest dose often 45.5 µM), inactives show top-dose activity change, negative = inhibition, hits mostly inhibitors; further: on the % scale 0 is the no-effect control and ±100 the full control effect
Target sequence (O94925 whole entry, looked up): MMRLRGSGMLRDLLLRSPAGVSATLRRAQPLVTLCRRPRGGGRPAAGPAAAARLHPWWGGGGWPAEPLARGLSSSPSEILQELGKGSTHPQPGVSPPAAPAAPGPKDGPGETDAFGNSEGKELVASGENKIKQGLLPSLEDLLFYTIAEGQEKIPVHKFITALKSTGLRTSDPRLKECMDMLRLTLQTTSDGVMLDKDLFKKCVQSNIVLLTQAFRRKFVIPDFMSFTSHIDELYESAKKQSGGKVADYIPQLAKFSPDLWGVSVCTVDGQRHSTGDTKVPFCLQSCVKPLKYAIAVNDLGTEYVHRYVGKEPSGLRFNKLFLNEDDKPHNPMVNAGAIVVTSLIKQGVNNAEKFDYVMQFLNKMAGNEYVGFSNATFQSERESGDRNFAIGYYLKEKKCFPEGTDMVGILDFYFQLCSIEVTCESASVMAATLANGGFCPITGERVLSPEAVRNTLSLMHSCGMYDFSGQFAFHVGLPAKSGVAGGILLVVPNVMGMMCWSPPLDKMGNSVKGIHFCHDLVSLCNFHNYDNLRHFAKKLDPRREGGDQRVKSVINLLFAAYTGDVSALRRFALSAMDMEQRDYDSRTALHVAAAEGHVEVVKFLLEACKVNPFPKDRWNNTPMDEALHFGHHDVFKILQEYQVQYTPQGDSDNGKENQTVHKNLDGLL
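Glutamate formation by hKGA was monitored fluorometrically using coupled glutamate oxidase, HRP and Amplex Red. Substrate was added as 1 mM L-glutamine solution; incubation was 30 min at RT after an initial read.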
HP1b chromo inh: HTS for Inhibitors of HP1-beta Chromodomain Interactions with Methylated Histone Tails; AlphaScreen HP1-beta / biotin-H3K9me3 peptide binding; Chromobox protein homolog 1 (Homo sapiens), P83916; AID 540317, 2011; Potency, µM (titrated, usually from 114 µM), for inactives: at the top dose activity change, negative = inhibition, actives largely listed as inhibitors; hit rate 0.56% among 390,000; further: nearly all actives have a fitted effect of over 70% in size
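AlphaScreen: HP1-beta (50 nM) preformed 30 min with biotin-H3(1-18)K9me3 peptide (50 nM) in PBS pH 7.4, 0.01% Tween-20. Compound added for 30 min at RT, then streptavidin donor/nickel chelate acceptor beads (10 ug/mL) for 30 min.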
BAZ2B inh: qHTS Assay for Inhibitors of BAZ2B; Bromodomain adjacent to zinc finger domain protein 2B (Homo sapiens), Q9UIF8; AlphaScreen BAZ2B-H3K14Ac peptide displacement; Potency, µM (series often up to 114 µM), for inactives: at the top dose activity change, negative = inhibition, usual class: inhibitors; hit rate 4.4% among 360,000; AID 504333, 2011; further: on the % scale 0 is the no-effect control and ±100 the full control effect; nearly all actives have a fitted effect of over 60% in size
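BAZ2B (50 nM) with biotin-H3(5-23)K14Ac peptide (50 nM) in PBS pH 7.4, 0.01% Tween-20, preformed 30 min, then compound 30 min at room temperature; top concentration 110uM. AlphaScreen streptavidin donor/nickel chelate acceptor beads (10 ug/mL final), 20 min dark, signal read.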
G9a inh: qHTS Assay for Inhibitors of Histone Lysine Methyltransferase G9a; Histone-lysine N-methyltransferase EHMT2 (Homo sapiens), Q96KQ7; G9a H3K9 monomethylation, AlphaScreen, 2 h; Potency, µM (titrated, usually from 102 µM), for inactives: at the highest dose activity, negative = inhibition, usual class: inhibitors; hit rate 8.8% among 350,000; AID 504332, 2011; further: on the % scale 0 is the no-effect control and ±100 the full control effect; nearly all actives have a fitted effect of over 75% in size
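Signal arises when biotinylated H3K9 peptide, once monomethylated, bridges streptavidin donor and antibody-captured acceptor beads. Enzyme at 20 nM was preincubated 15 min with test compounds; peptide 500 nM and SAM 20 uM then reacted for 2 h.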
* hit, by the source's call; u = inconclusive; x = no result shown; ! = not confirmed by another sample; [ ] = dose if it differs, or a comment. The call rests on the fitted dose curve; in most records, active means well fitted curve in the direction sought with a large enough effect; inconclusive means small, poorly fitted or top-dose-only effect, or another doubt; inactive means no such curve, though single readings can be large; an effect the other way counts as inactive or inconclusive. Potency means the concentration at half of the fitted maximal effect.

SMILES	JMJD2A Tudor	GLS inhibitor	HP1b chromo inh	BAZ2B inh	G9a inh
CN(C)CCNC(=O)c1ccc(COCC(F)(F)F)cc1	-8%	7%	9%	1%	19%[59 µM]
COc1ccc(CNC(=O)c2ccccc2SCC(=O)N2CCCC2)cc1OC	-10%	-1%	25%	-5%	45µM*
O=C(NCC1CCCCC1)C1(CC2CC(c3cccc(Br)c3)=NO2)CCNCC1 (configuration not stated)	-18%	10%	11%	-5%[57.1 µM]	u
Nc1[nH]n2c(=O)cc(-c3ccccc3)nc2c1N=Nc1ccccc1	-32%	8%	-11%	10%[57.1 µM]	u
COc1ccc(C2C(C(C)=O)=C(C)Nc3ncnn32)cc1[N+](=O)[O-] (configuration not stated)	89µM*	2%	55%	-4%	12%
COc1ccc2[nH]c(=O)c(CN(Cc3cccs3)C(=S)Nc3cccc(C)c3)cc2c1	-22%	8%	14%	-1%	-6%[59 µM]
NC(=O)c1ccc(SCC(=O)OCC(=O)N2CCCCC2)c([N+](=O)[O-])c1	2%	-2%	30%	-28%	50µM*
COc1ccc(CN(CC(=O)NCc2ccc(F)cc2)C(=O)CCC(=O)Nc2cc(C)ccn2)cc1	-11%	0%	-6%	0%	17%[59 µM]
COc1ccc(/C=N/NC(=O)CN2CCCCCCC2)c(C)c1C	5µM*	29%	u	56µM*	8.9µM*
Oc1c(CN2CCN(c3ccccn3)CC2)cc(Cl)c2cccnc12	32µM*	17%	-15%	14µM*	u
CC1CCN(S(=O)(=O)c2ccc(C(=O)Nc3nnc(C4CC4)o3)cc2)CC1	1%	-1%	57%	50µM*	26%
Cc1cccc(Oc2nc3ccccn3c(=O)c2/C=C(\C#N)c2nc3ccccc3s2)c1C	2%	-21%	56%	-1%[57.1 µM]	5.6µM*
CCOC(=O)c1c(C)[nH]c(N=Nc2ccccc2C)c1C	25µM*	16%	-35%	32µM*	16µM*
CN1CN(C)c2cccc3cccc1c23	-38%	7%	u	u	1.4µM*
CC(=O)c1ccc(OCc2cc(C(=O)N(C)C(C)c3nccs3)no2)cc1 (configuration not stated)	-16%	-10%	67%	-35%	-2%[12.7 µM]
Cc1cc2oc(C(=O)N(Cc3ccc(N(C)C)cc3)CC3CCCO3)c(C)c2cc1C (configuration not stated)	13µM*!	3%	u	14µM*	14µM*
CCOc1ccccc1NC(=O)c1ccc2nccnc2c1	-5%	-2%	41%	1%	5%[59 µM]
Cc1ccc(C2NC(=O)c3c(sc(C)c3C)N2)c(O)c1 (configuration not stated)	-17%	24%	19%	6%	32µM*
Cc1cc(SCc2ccc(F)cc2)nc(=O)[nH]1	-17%	-4%	15%	-9%[57.1 µM]	56%
COc1cccc(/C=N/n2c(COc3ccccc3)n[nH]c2=S)c1OC	28µM*	0%	-13%	-32%	8.9µM*
O=C(OCC#CCSc1nnc(-c2c[nH]c3ccccc23)o1)c1ccc(F)cc1	-24%	x	x	x	x
CC(C)CCn1nnnc1C(c1ccc(N(C)C)cc1)N1CCN(C(=O)c2ccco2)CC1 (configuration not stated)	u	47%	-20%	u	50µM*
COc1ccccc1NC(=S)NN=C(C)c1ccccn1	u	18%	u	x	x
C=CCc1c(C)nc(-c2ccccc2)nc1N/N=C/c1ccncc1	u	19%	24%	u	1%
Cc1occc1C(=O)Nc1c(Cl)cccc1Cl	-10%	-2%	33%	-26%	u
SMILES	JMJD2A Tudor	GLS inhibitor	HP1b chromo inh	BAZ2B inh	G9a inh
CN(CC(=O)Nc1ccc(S(N)(=O)=O)cc1)C1CCCCC1	-4%	16%	34%	7%	-4%
Cc1ccc(S(=O)(=O)N2CCCC(C(=O)NCC3CCCO3)C2)cc1 (configuration not stated)	-4%	-1%	6%	0%	-49%
C[N+]1(CC(O)COCC2COc3ccccc3O2)CCOCC1 (configuration not stated)	-11%	2%	22%	-19%	35µM*
CC1CN(C(=O)CCC(=O)N2CCCCC2)c2cc(Cl)ccc2O1 (configuration not stated)	-5%	-5%	55%	2%	15%
CCc1cc(C)cc(OCCNC(=O)c2ncn[nH]2)c1	u	-1%	30%	50µM*	8%[59 µM]
CCOc1ccc(C(C)NC(=S)NCc2ccc(F)cc2)cc1 (configuration not stated)	-5%	4%	41%	-28%	x
CCCCn1c(CN2CCN(c3ccc(OC)cc3)CC2)nc2c1c(=O)[nH]c(=O)n2C	-22%	-11%	13%	-22%	u
O=C1CC(N2CCN(C/C=C/c3ccccc3)CC2)C(=O)N1Cc1ccc(N2CCCC2=O)cc1 (configuration not stated)	-16%	9%	26%	-5%	-22%
COc1ccc(C2C(C#N)=C(N)Oc3c2sc2nc(C)cc(C)c32)cc1 (configuration not stated)	-18%	u	17%	-36%	11µM*
CC1(C(=O)Nc2cccc3ncccc23)CCN1C(=O)C1(c2ccccc2)CC1 (configuration not stated)	x	-2%	x	x	x
CCN1CCN(c2cc(C)c3cc(NC(=O)CCC(=O)N4CCN(c5ccccc5OC)CC4)ccc3n2)CC1	-23%	40%	-22%	-3%	-73%
Cc1cc(Cl)ccc1OCC(=O)Nc1ccccc1C(=O)N1CCOCC1	-15%	-3%	19%	0%	x
COc1ccc(CN2C(=O)COc3ccccc32)cc1	1%	1%	49%	40%	x
CC(=O)O/C(=C\c1cn(C(C)=O)c2ccccc12)C(=O)O	-1%	u	31%	u	35µM*
O=C(CSc1nnc(-c2ccc(F)cc2)c2ccccc12)Nc1c(F)cccc1F	-17%	9%	20%	-5%	21%[59 µM]
CN(Cc1ccco1)C(=O)CCc1nc2sc3c(c2c(=O)[nH]1)CCCC3	u	2%	-2%	u	79µM*
COCCNC(=O)c1onc(CSc2ccccn2)c1C(=O)NCCOC	-7%	0%	40%	x	x
CCN(CC)CCNC(=S)Nc1ccc2nc(N3CCOCC3)cc(C)c2c1	-9%	28%	9%	-20%	u
CCN1CCN(C(=O)c2ccc3c(c2)S(=O)(=O)c2ccccc2C3=O)CC1	6%	-7%	38%	-31%	50µM*
COc1ccc(OC)c(N2Cc3ccccc3C2)c1	u	-1%	7%	3%	7.9µM*
COc1ccc(Nc2cc(C(=O)NCCCN3CCN(c4ccccc4F)CC3)c3ccccc3n2)c(OC)c1	10µM*	19%	-33%	x	13µM*
N#C/C(=C\c1ccc(-c2ccc(Cl)c(C(=O)O)c2)o1)c1nc2ccccc2[nH]1	u	u	7%	50µM*	-25%[59 µM]
